High-throughput results deposited in PubChem by National Center for Advancing Translational Sciences (NCATS).
Shown are actives, neighbours in structure and some others; about 19% of the full set was active somewhere.
TDP1 cell CPT: DT40-hTDP1 cell growth loss with CPT; Potency, µM (highest dose often 46.2 µM), for the others: at the top dose activity change, negative = growth inhibition, hits mostly inhibitors; 420,000 compounds, 12% hits; chicken DT40 Tdp1-/-;hTDP1 cells + 20 nM CPT, ATP luminescence, 48 h; also: potency is read from the fitted curve at half-maximal effect; % is scaled to controls: 0 for no effect and ±100 for the full control effect; nearly all actives have a fitted effect of over 55% in size
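Cell growth measured by CellTiter-Glo luminescence after a minimum 48 h, 37 C compound exposure with 20 nM CPT in Tdp1-knockout DT40 cells stably expressing hTDP1, seeded 400/well; qHTS titration format.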
TDP1 block: inhibitors of human tyrosyl-DNA phosphodiesterase TDP1; Q9NUW8; recombinant TDP1, AlphaScreen DNA substrate cleavage; Potency, µM (highest dose often 130 µM), for inactives: top-dose activity change, negative = inhibition, most hits filed as inhibitors; 350,000 compounds, 0.28% hits; AID 485290; also: potency is read from the fitted curve at half-maximal effect; % is scaled to controls: 0 for no effect and ±100 for the full control effect; nearly all actives have a fitted effect of over 40% in size
Target sequence (Q9NUW8 whole entry, looked up): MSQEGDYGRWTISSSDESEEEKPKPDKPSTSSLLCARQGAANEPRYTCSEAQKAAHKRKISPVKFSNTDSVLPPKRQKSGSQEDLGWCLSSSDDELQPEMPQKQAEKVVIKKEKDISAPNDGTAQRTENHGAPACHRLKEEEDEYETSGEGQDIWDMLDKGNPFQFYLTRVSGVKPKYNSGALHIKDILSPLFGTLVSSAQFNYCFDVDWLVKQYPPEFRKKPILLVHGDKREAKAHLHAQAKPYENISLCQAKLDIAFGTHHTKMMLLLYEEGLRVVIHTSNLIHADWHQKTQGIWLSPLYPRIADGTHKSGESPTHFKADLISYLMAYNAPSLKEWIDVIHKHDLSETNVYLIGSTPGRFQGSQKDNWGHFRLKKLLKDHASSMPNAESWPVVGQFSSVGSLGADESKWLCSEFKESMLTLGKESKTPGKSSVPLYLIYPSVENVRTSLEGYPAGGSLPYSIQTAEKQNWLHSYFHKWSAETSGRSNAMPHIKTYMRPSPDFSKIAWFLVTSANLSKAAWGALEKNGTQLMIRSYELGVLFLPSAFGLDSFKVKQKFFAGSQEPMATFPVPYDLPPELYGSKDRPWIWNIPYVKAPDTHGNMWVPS
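Here, a 5' biotin and 3' phosphotyrosine-FITC DNA oligonucleotide reports Tdp1 activity: intact substrate bridges AlphaScreen beads, while cleavage leaves a 3' phosphate and drops signal. All incubations at room temperature.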
HepG2 tox: HepG2 cytotoxicity, counter-screen for TGF-b inhibitors. HepG2 CAGA-GFP viability, ATP luminescence, 18 h. Potency, µM (titrated, usually from 46.1 µM), for the others: at the highest dose activity change, negative = cytotoxicity, usual class: cytotoxic. 410,000 compounds, 0.76% hits; also: potency is read from the fitted curve at half-maximal effect
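HepG2 CAGA-GFP cells (1000/well, DMEM with 1% FBS) received compound, then TGF-beta at 500 pg/mL final, and were incubated 18 hours at 37 degrees C. Viability was read by CellTiter-Glo luminescence. Media-only wells were set as complete cell-killing and DMSO as no toxicity.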
IL-1B inflam inh: blocks inflammasome-driven IL-1 beta release; THP-1 LPS/ATP IL-1B secretion, AlphaLISA, 16 h; hits give low values; activity change, % at 57.5 µM; 360,000 compounds, 4.7% hits; AID 743279; in the data active = activity change below about -50%; inconclusive = mostly about -30% to -49%; also: % is scaled to controls: 0 for no effect and ±100 for the full control effect
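THP-1 cells pretreated 1 hr with compounds (up to 57.5 uM final), then stimulated with LPS (250 ng/mL final) plus ATP (1.25 mM final); secreted IL-1B measured by AlphaLISA after 16 hr, decreased signal indicating inhibition.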
TGFb SMAD3 inh: inhibitors of TGF-b signaling | Potency, µM (top dose mostly 46.1 µM), inactives show at the highest dose activity, negative = inhibition, usual class: inhibitors | HepG2 CAGA-GFP TGF-b/SMAD3 reporter, GFP fluorescence, 18 h; TGF-beta stimulated, 500 pg/mL final | 410,000 compounds, 1.2% hits; also: potency is read from the fitted curve at half-maximal effect; % is scaled to controls: 0 for no effect and ±100 for the full control effect; nearly all actives have a fitted effect of over 65% in size
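Using HEPG2 CAGA-GFP reporter cells at 1000 cells/well, we pinned test compounds, stimulated with recombinant TGF-beta (500 pg/mL final) and measured total well GFP after 18 h.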
DT40 TDP1 no CPT: qHTS for Inhibitors of human tyrosyl-DNA phosphodiesterase 1 (TDP1): qHTS in cells in absence of CPT; 420,000 compounds, 15% hits; DT40 Tdp1-/- hTDP1 cells, no CPT, ATP luminescence, 48 h; Potency, µM (series often up to 46.2 µM), without a hit: at the highest dose activity change, negative = growth inhibition, actives largely listed as inhibitors; also: potency is read from the fitted curve at half-maximal effect; % is scaled to controls: 0 for no effect and ±100 for the full control effect; nearly all actives have a fitted effect of over 55% in size
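No-CPT arm: Tdp1-/-;hTDP1 DT40 cells (400/well) plus compounds, incubated ≥48 hr at 37 °C. Readout CellTiter-Glo luminescence.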
Active calls of the source: *; ? = inconclusive; . = no result given; ! = not active in a repeat. Unless noted, calls follow the shape of the dose curve; as a rule, active = well fitted curve in the direction sought with a large enough effect; inconclusive = small, poorly fitted or top-dose-only effect, or another doubt; inactive = no such curve, though single readings can be large; an effect the other way counts as inactive or inconclusive.

SMILES	TDP1 cell CPT	TDP1 block	HepG2 tox	IL-1B inflam inh	TGFb SMAD3 inh	DT40 TDP1 no CPT
COC(=O)c1ccc(C2C=C(c3ccc(Cl)cc3)Nc3nc4ccccc4n32)cc1 (centres undefined)	9.2µM*	9%	-29%	.	?	8.2µM*
NS(=O)(=O)c1cccc(NC(=O)CN2CCc3ccccc32)c1	?	5%	-20%	33	5%	-2%
COC(=O)[C@]12CCCCC=C1N(Cc1ccccc1)C(=O)[C@H](CC(=O)N1CCCC1)C2	?	.	.	21	.	?
COCCNc1ccc2cc(S(=O)(=O)N3CCCCC3)ccc2n1	-8%	3%	-12%	.	-10%	?
CCC(=O)Nc1cccc(-c2nc3ccc(C)cc3o2)c1	0%	6%	-17%	-23	-6%	?
COc1cc2c(cc1OC)-c1cc3nc4ccccc4nc3n1C(C)(C)C2	12µM*	13%	.	.	.	8.4µM*
Cc1cc(N2CCN(c3ccccn3)CC2)n2c(nc3ccccc32)c1C#N	?	-6%	2%	13	-2%	18µM*
CCC(C)N(C)Cc1cccc(C2(O)CCN(S(=O)(=O)c3ccc(F)c(C)c3)CC2)c1 (centres undefined)	18µM*	-5%	-15%	-23	12%	18µM*
O=c1oc2ccccc2c2oc3cc(O)c(O)cc3c12	-5%	8%	-39%	74	?	-4%
O=C1NC(=S)NC1=Cc1ccc2c(c1)CCC2	16µM*	.	-14%	-9	-5%	?
O=C(Nc1ccc(N2CCN(C(=O)c3cccs3)CC2)c(Cl)c1)c1cccnc1	?	0%	-21%	-79*	-9%	?
CNC[C@@H]1CC[C@@H](N)[C@@H](O[C@H]2[C@H](O)[C@@H](O[C@H]3OC[C@](C)(O)[C@H](NC)[C@H]3O)[C@H](N)C[C@@H]2N)O1	4%	.	.	.	.	8%
COCCNC(=O)c1c(N)n(CCC2=CCCCC2)c2nc3ccccc3nc12	?	-2%	-94%	-72*	?	26µM*
COc1cc(Nc2c3c(nc4ccccc24)CCCC3)cc(OC)c1OC	?	0%	-49%	?	-7%	?
O=C(OCC(=O)N(C1CCCCC1)C1CCCCC1)c1ccc(Cl)nc1	-5%	-9%	-11%	12	-9%	5%
CN(C)c1ccc(-c2nc(Nc3ccncc3)c3ccccc3n2)cc1	9.2µM*	15%	.	.	.	5.8µM*
CCc1cccc(C)c1NC(=O)CSc1nc2c(c(=O)[nH]1)CCC2	-22%	-3%	13%	.	-1%	-17%
OCCN1CCN(c2cc(-c3ccc(CO)cc3)nc3ccnn23)CC1	-2%	.	-16%	15	2%	-10%
CCCCn1c(SCC(=O)NNC(=O)c2ccccc2)n[nH]c1=O	-2%	0%	-11%	13	17%	-6%
Cc1cc(NC(=O)OC2CCCCC2)ccc1[N+](=O)[O-]	-7%	1%	-9%	-51*	?	?
COc1ccc(C(=O)N/N=C(\C)c2ccc3c(c2)C2C=CCC2C(c2ccccc2)N3)cc1 (centres undefined)	?	-5%	-8%	-5	-3%	15µM*
COC(=O)[C@@]1(Sc2ccc(C)cc2)CC(=O)N(c2ccc3c(ccn3C)c2)[C@@H]1c1ccccc1	?	.	.	38	.	?
Cc1cccc2c1cnn2C(=O)CCC(=O)N1CCC(C)CC1	1%	.	-6%	-19	0%	-17%
CC(Oc1nc2c(c(=O)n(C)c(=O)n2C)n1C)C1CCCCC1 (centres undefined)	23µM*	.	0%	0	-3%	16µM*
COc1cccc(-c2nc3c(c(SCC(=O)N4CCOCC4)n2)Cc2c(CO)cnc(C)c2O3)c1	21µM*	5%	-12%	-14	4%	4.1µM*
COC(=O)c1ccccc1NC(=O)CCc1c(C)nc2cc(-c3ccc(Cl)cc3)nn2c1C	?	2%	-2%	.	1%	?
O=C(CCCCC(=O)OC1CCCCC1)OC1CCCCC1	?	.	-9%	0	-4%	-14%
CCOc1ccc2nc(NC(=O)CSc3ccccc3)sc2c1	?	0%	-11%	-9	20%	26µM*
